From PMC4336329 (PLoS ONE, 2015) come the findings set out here.

Out of some 310,000 compounds screened, about 14,000 (4.5%) showed an effect of 50% or more. The effect is printed as a negative number. The list comes from a sample in which strong results are over-represented; it also holds similar structures and randomly drawn compounds.
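Further: peak tail current of the secondary pulse compared with the same well before compound.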

For this assay, the target named is human ether-à-go-go-related gene (hERG) potassium channel (human, UniProt Q12809). The experiment in a line: primary screen, population patch clamp on CHO cells stably expressing hERG; higher = less effect of the substance.
Sequence of human ether-à-go-go-related gene (hERG) potassium channel (Q12809 whole entry, looked up): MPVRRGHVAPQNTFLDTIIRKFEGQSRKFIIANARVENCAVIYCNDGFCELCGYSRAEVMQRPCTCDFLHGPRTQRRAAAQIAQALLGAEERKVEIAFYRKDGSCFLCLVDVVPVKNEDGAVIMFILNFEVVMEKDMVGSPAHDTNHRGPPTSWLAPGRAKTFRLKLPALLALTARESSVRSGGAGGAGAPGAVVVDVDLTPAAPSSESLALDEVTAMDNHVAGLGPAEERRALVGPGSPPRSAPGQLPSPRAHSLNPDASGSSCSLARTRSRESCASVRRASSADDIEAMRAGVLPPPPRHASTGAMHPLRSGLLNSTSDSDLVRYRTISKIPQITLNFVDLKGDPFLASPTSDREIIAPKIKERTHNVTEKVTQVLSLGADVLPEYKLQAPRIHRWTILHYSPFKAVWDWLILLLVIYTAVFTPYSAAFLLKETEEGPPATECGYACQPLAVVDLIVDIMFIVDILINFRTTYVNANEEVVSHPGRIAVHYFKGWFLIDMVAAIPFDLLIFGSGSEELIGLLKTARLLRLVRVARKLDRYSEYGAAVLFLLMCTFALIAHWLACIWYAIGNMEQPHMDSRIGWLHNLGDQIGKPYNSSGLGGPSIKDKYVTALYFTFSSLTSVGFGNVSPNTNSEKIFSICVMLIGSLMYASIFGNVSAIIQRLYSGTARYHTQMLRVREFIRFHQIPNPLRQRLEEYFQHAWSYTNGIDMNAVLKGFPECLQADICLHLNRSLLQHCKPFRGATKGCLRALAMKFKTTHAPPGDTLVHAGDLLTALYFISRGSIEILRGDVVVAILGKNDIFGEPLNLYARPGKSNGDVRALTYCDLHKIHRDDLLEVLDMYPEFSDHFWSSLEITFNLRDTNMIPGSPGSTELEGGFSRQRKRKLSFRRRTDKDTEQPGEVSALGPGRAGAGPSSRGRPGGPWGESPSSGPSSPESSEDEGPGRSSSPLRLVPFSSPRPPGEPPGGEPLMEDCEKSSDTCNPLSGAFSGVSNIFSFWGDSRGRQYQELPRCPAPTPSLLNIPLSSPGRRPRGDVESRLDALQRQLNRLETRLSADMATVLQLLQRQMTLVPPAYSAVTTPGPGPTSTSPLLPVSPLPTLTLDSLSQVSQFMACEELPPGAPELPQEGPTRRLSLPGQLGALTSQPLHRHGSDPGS
Regarding `O=C(O)c1cnn2c(C(F)F)cc(C3CC3)nc12`, the “hERG current change (%, negative = inhibition) at 10uM” value was 3.73%.
Take `Cc1ccc(S(=O)(=O)Nc2cc(C)on2)cc1`: the “hERG current change (%, negative = inhibition) at 10uM” value is reported as 15.4%.
Next, `CCOc1cc(N2CCOCC2)c(OCC)cc1NC(=O)CN1C(=O)NC(Cc2ccccc2)C1=O` (stereo not drawn): -25.5%; `CC1CN(CCOCCSc2ccccc2)CC(C)O1.Cl` (stereo not drawn): -14.9%.
The figure for `COCCNC(=O)C1CC2Cn3c(nc4cc5ccccc5cc43)C2N1C` (stereo not drawn) is -3.93%.
As to `Cc1ccc(Cl)cc1N1CCN(CC(=O)Nc2ccc(CN3CCCCC3)cc2)CC1.Cl`, the “hERG current change (%, negative = inhibition) at 10uM” value is reported as -71.1%.
Next, `O=C(CCS(=O)(=O)c1ccc(Br)cc1)N1CCN(c2ccc(Cl)cc2)CC1`: -9.11%; `CCOc1ccc(NC(=O)C2CCCN(c3nc(C)cc(C)n3)C2)cc1` (stereo not drawn): 12.4%.
With `COC(=O)CSc1nnc(-c2ccco2)n1Cc1ccco1`, the “hERG current change (%, negative = inhibition) at 10uM” value is -26.8%.
The figure for `O=C1CC(NS(=O)(=O)c2cc(F)ccc2F)CN1c1ccc2c(c1)OCCO2` (stereo not drawn) is -4.13%.
Take `CCN1CCN(c2ccc([N+](=O)[O-])c(Sc3nc4ccccc4[nH]3)c2)CC1`: the “hERG current change (%, negative = inhibition) at 10uM” value is on record as -60.4%.
Next, `CC1CCCCC1NC(=O)c1ccc(S(=O)(=O)NCC2CCCO2)cc1` (stereo not drawn): -10.7%.
Regarding `CCOC(=O)C1(Cc2ccccc2C(F)(F)F)CCN(C2CCC2)CC1`, the “hERG current change (%, negative = inhibition) at 10uM” value turned out to be -36.6%.
Next, `COn1c(SCc2ccc(C)cc2C)nc2ccccc2c1=O`: 7.64%; `COc1ccc(-c2cnc(NCc3cc4c(cc3[N+](=O)[O-])OCO4)n2C)cc1`: -48.4%; `c1cncc(CSc2nnc3ccc(-c4ccncc4)nn23)c1`: -26.7%.
Next, `Cc1cc(C)c(C)c(OCCOCCN2CCN(C)CC2)c1`: -1.93%; `O=C(Nc1cccc(F)c1)C1CCN(C(=O)c2ccc(Br)cc2)CC1`: -65.1%.
Next, `CCc1nn(CC(=O)NCCc2ccc(S(N)(=O)=O)cc2)c(=O)c2cc3sccc3n12`: 20.1%; `COc1cc(COCC(O)CN2CCN(Cc3ccc4c(c3)OCO4)CC2)cc(OC)c1OC.Cl` (stereo not drawn): -0.319%; `CCN(CC)S(=O)(=O)c1cccc(-c2nnc(SCCCC(=O)c3ccccc3)o2)c1`: -23.8%.
Take `CS(=O)(=O)N(CC(=O)N1CCOCC1)c1cccc([N+](=O)[O-])c1`: the “hERG current change (%, negative = inhibition) at 10uM” value is given as 6.28%.
The figure for `O=C(c1cc2ccccc2o1)N1CCCCCC1` is -5.92%; for `C/C(=N/NC(=O)CNS(=O)(=O)c1ccc(C)cc1)c1cccc([N+](=O)[O-])c1` it is 14.5%.
The figure for `C#CCOC(=O)C[N+](C)(C)C/C=C/c1ccccc1.[Cl-]` is 10.4%; for `CC(=O)N1CCN(Cc2nc3cc(NC(=O)c4cccc(Br)c4)ccc3n2C)CC1` it is -70%.
Next, `CSc1cccc(CN2CCN(CCc3ccccc3)C(CCO)C2)c1` (stereo not drawn): -80.4%; `CC(C)(C)c1ccc(C(=O)N2CCN(c3ccc(N4CCOCC4)nn3)CC2)cc1`: -49.3%.
`COc1cc(C(=O)N(CCc2ccccc2)C2=CC3CCC(C2)N3C)cc(OC)c1OC.Cl.O` (stereo not drawn): the “hERG current change (%, negative = inhibition) at 10uM” value is -29.2%.
Consider `Cc1nc([N+](=O)[O-])c(SCC(O)CCl)n1Cc1ccc(Cl)cc1` (stereo not drawn), for which the “hERG current change (%, negative = inhibition) at 10uM” value was -59.9%.
Next, `CC(C)c1ccccc1OCC(=O)N1CCCCCCC1`: 13%; `COc1ccc(C(=O)COC(=O)CN2C(=O)C3C4CCC(C4)C3C2=O)cc1` (stereo not drawn): -17.9%.
The figure for `CC(C(=O)Nc1nccs1)N1C(=O)c2ccccc2S1(=O)=O` (stereo not drawn) is 11.5%; for `O=C(NCCc1ccc(C(F)(F)F)cc1)C1CCC(=O)N(CCCc2ccccc2)C1` (stereo not drawn) it is -50.2%.
The figure for `Cc1ccc(C(=O)NCc2ccco2)cc1S(=O)(=O)Nc1cccc(C)c1C` is -32.2%; for `CN1C(=O)c2cccc(NC(=O)CCc3ccccc3)c2C1=O` it is -19.6%; for `Cl.N=c1sccn1CC(=O)Nc1cccc2ccccc12` it is 2.9%.
Turning to `CCCCc1nc(C(N)=O)c2[nH]c(=O)n(-c3ccc(OC)cc3OC)c2n1`, the “hERG current change (%, negative = inhibition) at 10uM” value is 1.88%.
Next, `CCOc1ccc(CN2CCCC(CO)(Cc3ccccc3F)C2)cc1` (stereo not drawn): -64.8%.
The figure for `O=C(CN1CCN(C(=O)c2ccco2)CC1)Nc1cccc(S(=O)(=O)N2CCCC2)c1` is -16.2%; for `Cc1cccc(N(Cc2cc3ccccc3[nH]c2=O)C(=O)c2ccco2)c1C` it is 4.51%.
The figure for `COc1ccc(OC)c(NC(=O)CN2CCN(C(=O)c3ccco3)CC2)c1` is -23.7%; for `Cc1ccc(O)c(Nc2nc(-c3ccccc3)nc3ccccc23)c1` it is 14.9%.
As to `Cl.OC(CNCc1ccncc1)c1ccccc1` (stereo not drawn), the “hERG current change (%, negative = inhibition) at 10uM” value was 6.97%.
The figure for `CC1CC(C)CN(S(=O)(=O)c2ccc(Oc3ccc([N+](=O)[O-])cc3)cc2)C1` (stereo not drawn) is -9.72%; for `Cc1ccc2c(C(=O)CN3CCN(C4CCCCC4)CC3)c(C)[nH]c2c1` it is -55.1%; for `Cl.O=C(NCCCn1ccnc1)c1ccc(N2CCCCCC2)c([N+](=O)[O-])c1` it is -64%.
The figure for `CC(NC(=O)NC1CCCCC1)C(c1cccs1)N1CCN(c2ccccc2)CC1` (stereo not drawn) is -48.6%; for `Cc1ccc(Cl)cc1NC(=O)CCC(=O)NCc1ccco1` it is 7.15%; for `CC(C)C(c1nnnn1Cc1cccs1)N1CCN(C(=O)c2ccco2)CC1` (stereo not drawn) it is -31.6%.
The figure for `COc1cccc(CN2CCN(c3cccc(C(F)(F)F)c3)CC2)c1OC` is -23.9%.
In the case of `CC(C)(C)NC(=O)CN1C(=O)/C(=C/c2ccccc2)SC1=S`, the “hERG current change (%, negative = inhibition) at 10uM” value is given as 10%.
The figure for `O=C(CCNC(=O)c1ccccc1)OCN1C(=O)c2ccccc2C1=O` is -5.38%; for `COCCN(CCOC)C(=S)Nc1ccccc1Cl` it is 6.62%; for `CCn1cc(C(=O)NCc2ccco2)c(=O)c2ccc(C)nc21` it is 16.9%.
Next, `COc1ccccc1C(c1nnnn1Cc1ccccc1)N1CCN(c2nc3ccccc3s2)CC1.Cl` (stereo not drawn): 23.1%.
`Cc1occc1C(=O)NNC(=O)CN1C(=O)NC(C)(c2ccccc2)C1=O` (stereo not drawn): the “hERG current change (%, negative = inhibition) at 10uM” value is on record as 19.1%.
Turning to `CCCn1c(O)c(N=NC(=O)c2cccnc2)c2cc(Br)ccc21`, the “hERG current change (%, negative = inhibition) at 10uM” value was -3.7%.
Regarding `Cc1ccc(N(CC(=O)NC2CCCCC2)S(=O)(=O)c2cccs2)cc1`, the “hERG current change (%, negative = inhibition) at 10uM” value is given as 5.9%.
Next, `O=C(c1cc2ccccc2oc1=O)N1CCN(Cc2ccc3c(c2)OCO3)CC1`: -53.7%; `CCOc1ccccc1CN1CCN(C2CCN(c3ccccc3F)CC2)CC1CCO` (stereo not drawn): -71.6%.
As for `COc1ccc(C(=O)N/C(=C\c2cc(OC)c(OC)cc2[N+](=O)[O-])C(=O)NCCO)cc1`, the “hERG current change (%, negative = inhibition) at 10uM” value is listed as 17.3%.
Next, `O=C(CSCc1ccc(Cl)cc1)N1CCN(Cc2ccc3c(c2)OCO3)CC1`: -48.2%.
Next, `O=C(c1cc[n+]([O-])cc1)N1CCCC(N2CCN(c3cccc(C(F)(F)F)c3)CC2)C1` (stereo not drawn): -6.27%; `Cc1cc(C)cc(NC(=O)CN2CCCN(S(=O)(=O)c3ccc(Br)s3)CC2)c1`: -6.01%; `CN(C)CCC(O)c1ccccc1` (stereo not drawn): 9.45%.
Take `Cc1ccc(-n2nc3ccc(NC(=O)c4ccc5c(c4)OCO5)cc3n2)cc1`: the “hERG current change (%, negative = inhibition) at 10uM” value was found to be 7.8%.
As to `CCOC(=O)C1CCN(c2c(NCCCN3CCN(Cc4ccccc4)CC3)c(=O)c2=O)CC1`, the “hERG current change (%, negative = inhibition) at 10uM” value is 3.6%.
Turning to `CCOc1cccc2sc(N(CCN(CC)CC)C(=O)c3ccc(S(=O)(=O)N4CCCCC4)cc3)nc12.Cl`, the “hERG current change (%, negative = inhibition) at 10uM” value is on record as -62.4%.
For `CCOc1ccc(C(Nc2ccc(C)cc2)P2(=O)OCC(C)(C)CO2)cc1` (stereo not drawn), the “hERG current change (%, negative = inhibition) at 10uM” value was 4.67%.
Next, `O=S(=O)(c1ccc(Cl)cc1)N1CCN2CCCC2C1` (stereo not drawn): -6.01%; `CC(=O)N/C(=N/c1nc(C)cc(C)n1)Nc1ccc(NC(C)=O)cc1`: 9.5%; `Cl.N=c1sccn1CC(=O)Nc1cccc(Oc2ccccc2)c1`: -65.5%.
Next, `COc1ccccc1OCC(=O)N/N=C1/C=C(C)CC1`: -3.82%.
Next, `Cc1ccc2c(CC(=O)N3CCN(c4ccccc4)CC3)coc2c1`: -22%.
Turning to `O=C(CCNC(=O)c1ccc([N+](=O)[O-])cc1)Nc1ccccc1N1CCCCC1`, the “hERG current change (%, negative = inhibition) at 10uM” value is -34.9%.
In the case of `CC1CCCN(c2nc(-c3cccnc3)nc3scc(-c4ccccc4)c23)C1` (stereo not drawn), the “hERG current change (%, negative = inhibition) at 10uM” value is on record as 11.6%.
For `Cc1cnc(C(=O)OC(C)C(=O)NCc2ccccc2)cn1` (stereo not drawn), the “hERG current change (%, negative = inhibition) at 10uM” value is reported as 3.99%.
With `Cc1ccc(C(=O)N/C(=C\c2cccnc2)C(=O)N2CCCC2)cc1`, the “hERG current change (%, negative = inhibition) at 10uM” value is recorded as -1.72%.
With `CC1(CC(=O)N/N=C/c2cc3c(cc2Br)OCO3)OCCO1`, the “hERG current change (%, negative = inhibition) at 10uM” value is given as 15.5%.
Next, `O=C(Cn1c(SCC(=O)NC2CCCC2)nnc1-c1ccncc1)Nc1ccc2c(c1)OCO2`: -11.7%; `Cc1cc(Cl)c(S(=O)(=O)N(C)C)cc1OCC(N)=O`: 10.5%.
For `Cc1cccc(OCCCC(=O)NNC(=O)c2ccc(F)cc2)c1`, the “hERG current change (%, negative = inhibition) at 10uM” value stood at -7.21%.
With `Cc1ccc2nc3c(cc(C(=O)NC4CCCC4)c(=N)n3CCCn3ccnc3)c(=O)n2c1`, the “hERG current change (%, negative = inhibition) at 10uM” value is recorded as -58.6%.
